Data on 53 compounds can be found in article PMC4336329 (PLoS ONE, 2015).

The whole screen tested about 310,000 compounds, of which about 2,200 (0.71%) showed an effect of 50% or more. The effect is printed as a negative number. For the sample, strong results were picked, then their nearest neighbours and some compounds at random.

For the assay, the target named is human ether-à-go-go-related gene (hERG) potassium channel (human, UniProt Q12809). Briefly: primary screen, population patch clamp on CHO cells stably expressing hERG; higher = less effect of the substance. The method, then: Briefly, Chinese hamster ovary (CHO) cells stably expressing the hERG channel were dislodged from tissue culture flasks and dispensed into PPC plates. […] During the recording, background leak currents were estimated by a 100 ms step to -80 mV from an initial holding potential of -70 mV and subtracted from the subsequent current measurement. The campaign was conducted in two phases using slight differences in recording protocol. In the first phase, the initial voltage pulse used a 100 ms step to -30 mV from a holding potential of -70 mV, a 2 s conditioning step to +25 mV, and a 2 s test step to -30 mV. During the second phase of the screen, the potential during the conditioning step was raised to +45 mV. In both phases of the campaign, a secondary voltage pulse was applied using the same parameters as the second phase initial pulse. The initial and secondary pulses were applied in the absence of compound, and upon application of 1 μM and 10 μM test concentrations. Small molecule effects on hERG current density were quantified by […].
Chain of human ether-à-go-go-related gene (hERG) potassium channel (Q12809 whole entry, looked up): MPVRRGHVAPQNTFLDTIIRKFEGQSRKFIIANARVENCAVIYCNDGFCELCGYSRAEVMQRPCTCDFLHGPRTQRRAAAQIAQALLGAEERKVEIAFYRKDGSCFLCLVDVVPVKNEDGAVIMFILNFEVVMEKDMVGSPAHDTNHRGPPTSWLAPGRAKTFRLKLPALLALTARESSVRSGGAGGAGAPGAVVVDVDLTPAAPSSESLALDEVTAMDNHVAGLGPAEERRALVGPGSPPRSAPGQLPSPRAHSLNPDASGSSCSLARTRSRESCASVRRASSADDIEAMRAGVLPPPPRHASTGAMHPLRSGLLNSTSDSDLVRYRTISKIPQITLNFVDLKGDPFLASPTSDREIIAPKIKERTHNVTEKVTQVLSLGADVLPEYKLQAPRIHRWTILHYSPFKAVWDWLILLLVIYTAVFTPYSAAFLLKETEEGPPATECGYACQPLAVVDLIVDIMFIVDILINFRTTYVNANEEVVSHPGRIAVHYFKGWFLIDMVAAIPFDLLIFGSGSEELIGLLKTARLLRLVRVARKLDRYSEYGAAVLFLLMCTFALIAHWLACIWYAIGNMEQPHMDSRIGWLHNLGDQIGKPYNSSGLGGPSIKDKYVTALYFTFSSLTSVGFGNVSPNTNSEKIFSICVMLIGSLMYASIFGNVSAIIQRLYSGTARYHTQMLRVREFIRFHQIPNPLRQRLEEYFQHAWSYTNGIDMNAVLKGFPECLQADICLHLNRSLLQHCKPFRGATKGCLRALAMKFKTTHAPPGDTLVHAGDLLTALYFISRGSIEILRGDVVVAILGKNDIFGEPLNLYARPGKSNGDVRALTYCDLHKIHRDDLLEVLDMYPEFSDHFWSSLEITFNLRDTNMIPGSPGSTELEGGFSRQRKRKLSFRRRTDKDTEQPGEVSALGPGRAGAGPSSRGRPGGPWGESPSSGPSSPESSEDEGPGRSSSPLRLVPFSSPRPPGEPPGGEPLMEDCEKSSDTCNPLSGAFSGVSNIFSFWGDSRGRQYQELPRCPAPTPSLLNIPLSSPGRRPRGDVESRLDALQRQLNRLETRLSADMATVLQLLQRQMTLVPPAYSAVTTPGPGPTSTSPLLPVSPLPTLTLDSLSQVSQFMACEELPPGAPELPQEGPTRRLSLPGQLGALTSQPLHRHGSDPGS
On to `NC(=O)NCCCC(NC(=O)c1ccc(C#CC2(O)CCCCC2)cc1)C(=O)O` (centres unmarked), for which the “hERG current change (%, negative = inhibition) at 1uM” value is 8.16%.
As for `CNC(=S)Nc1cc(C(F)(F)F)ccc1Cl`, the “hERG current change (%, negative = inhibition) at 1uM” value was -4.86%.
Next, `CCOc1ccc(/C=C(/NC(=O)c2ccc(Cl)cc2)C(=O)O)cc1OCC`: -4.42%.
Next, `CCOc1ccc(CN2CCN(Cc3[nH]c4ccccc4c3C)CC2CCO)cc1` (centres unmarked): -75.2%; `COc1ccc(NC(=O)CSc2nnc(-c3ccoc3C)n2CCc2ccccc2)cc1`: 1.36%; `Cc1cccc(C)c1OCC(O)CN.Cl.O` (centres unmarked): 10.5%.
With `COc1ccc(CNC(=O)c2cc3c(=O)n4cccc(C)c4nc3n(CC3CCCO3)c2=N)cc1` (centres unmarked) the figure was -83.8%.
As to `CS(=O)(=O)N1CCN(C(=O)c2ccc(-c3ccccc3)cc2)CC1`, the “hERG current change (%, negative = inhibition) at 1uM” value is 9.18%.
Next, `COC(=O)CSC(C(=O)Nc1ccc(C)c(C)c1)c1ccccc1` (centres unmarked): -4.33%.
In the case of `CC1CC(C)CN(CCOc2ccc(Br)cc2)C1.O=C(O)C(=O)O` (centres unmarked), the “hERG current change (%, negative = inhibition) at 1uM” value is -12.4%.
Next, `CCOc1ncccc1C(=O)Nc1ccc(Cl)c(S(=O)(=O)N2CCCC2)c1`: 2.41%; `CCc1ccc(CN2CCC(Oc3ccc(C(=O)N4CCCCC4)cc3)CC2)cc1`: -61.5%.
Next, `CC(CCc1ccccc1)NC(=O)C1CCCN(c2nnc(-n3cccc3)s2)C1` (centres unmarked): -7.23%.
Next, `OCCC1CN(CC(c2ccccc2)c2ccccc2)CCN1C1CCCC1` (centres unmarked): -74.5%.
For `O=C1CC2(CCN(C(=O)C3CC(=O)N(c4ccccc4)C3)CC2)Oc2ccccc21` (centres unmarked), the “hERG current change (%, negative = inhibition) at 1uM” value is -51.5%.
Consider `Cc1cc(C)n2c(Br)c(CSc3nc4ccccc4s3)nc2n1`, for which the “hERG current change (%, negative = inhibition) at 1uM” value is given as -19.3%.
With `Cc1cccc(N2CCN(C(=O)CSCc3c(C)noc3C)CC2)c1C` the figure was 6.62%.
With `CCC(O)(CCN1CCCCC1)c1ccccc1` (centres unmarked) the figure was 3.27%; with `Cc1cc(-c2nn(-c3ccccc3F)cc2CN2CCN(c3ccccn3)CC2)c(C)s1`, 10.2%; with `COc1ccccc1C(=O)Nc1ccnn1C1CCN(Cc2ncc[nH]2)CC1`, 6%.
With `O=C(COc1ccccc1)N1CCN(C(=O)c2ccc([N+](=O)[O-])cc2)CC1` the figure was -19%; with `COc1ccc(N2CCN(C(=O)CC34CC5CC(CC(C5)C3)C4)CC2)c([N+](=O)[O-])c1`, 10.3%.
As to `Cc1ccccc1Nc1nc(N)nc(CSc2nc3ccccc3c(=O)n2C)n1`, the “hERG current change (%, negative = inhibition) at 1uM” value was 9.44%.
On to `Br.Cc1ccc(C)c(C(=O)CN2C3=NCCCN3c3ccccc32)c1`, for which the “hERG current change (%, negative = inhibition) at 1uM” value is recorded as -43%.
With `COc1cccc(NC(=O)CNS(=O)(=O)c2ccc3nc(C)sc3c2)c1` the figure was 14.5%; with `O=C(Nc1ccnn1C1CCN(C2CCC2)CC1)c1ccccc1`, 16.6%.
With `CN(C)CCCNC(=O)/C(=C/c1ccc(-c2ccc([N+](=O)[O-])cc2)o1)NC(=O)c1ccccc1` the figure was -52.5%; with `Cc1ccccc1OCC(O)CN1CCN(CCN2C(=O)c3cccc4cccc(c34)C2=O)CC1` (centres unmarked), -17.3%.
Turning to `O=C(C1CCN(C2CC(=O)N(c3ccc(Cl)cc3)C2=O)CC1)N1CCOCC1` (centres unmarked), the “hERG current change (%, negative = inhibition) at 1uM” value is given as 2.01%.
`Cc1ccccc1N1CCN(CCCOc2ccc3c(C)cc(=O)oc3c2)CC1`: the “hERG current change (%, negative = inhibition) at 1uM” value was -56.2%.
With `COc1ccccc1C1c2ccc3ccccc3c2Oc2ncn(CCN(C)C)c(=N)c21` (centres unmarked) the figure was -7%.
For `O=C(CN1CCN(CC(=O)Nc2ccc(Cl)cc2)CC1)Nc1ccc(F)cc1`, the “hERG current change (%, negative = inhibition) at 1uM” value was -86.9%.
Next, `COc1ccc(Cc2noc(CN3CCCC(C(=O)c4cccs4)C3)n2)cc1OC` (centres unmarked): 9.47%; `O=S(=O)(c1ccc(Br)s1)N1CCN(c2ccnc3cc(Cl)ccc23)CC1`: 6.07%.
Next, `Cc1cc2cc(C(c3nnnn3Cc3ccco3)N3CCCCC3)c(=O)[nH]c2cc1C` (centres unmarked): 6.29%; `CC(C)(C)c1ccc(COn2ccnc2)cc1`: 21%; `CCN(CC)CCC(c1ccc2c(c1)OCO2)c1c(O)cc(OC)cc1OC` (centres unmarked): -73.4%.
Next, `C/C(=N\NC(=O)c1ccc(Cl)cc1)c1ccccn1`: 8.17%; `CCSc1nnc(-c2ccc(OC)cc2)o1`: 3.96%.
As to `O=C(Nc1ccnn1C1CCN(C/C=C/c2ccccc2)CC1)C1CCCC1`, the “hERG current change (%, negative = inhibition) at 1uM” value is recorded as -78.4%.
Next, `CC(C)c1ccc2c(c1)c(SC(C)(C)C)c(CC(C)(C)C(=O)O)n2Cc1ccc(Cl)cc1`: 5.14%; `CC(C1CC2CCC1C2)n1c(COc2ccccc2F)nnc1SCC(N)=O` (centres unmarked): -1.9%.
As for `Cc1ccc(-c2csc(NC(=O)C3CSC4(C)CCC(=O)N34)n2)cc1` (centres unmarked), the “hERG current change (%, negative = inhibition) at 1uM” value stood at 11.6%.
Next, `CCn1c(=O)c(C(=O)CN(C)Cc2ccc(F)cc2)c(N)n(Cc2ccccc2)c1=O`: -33.6%; `COc1cc(NC(=O)C/C(C)=N/NC(=O)C2CCCCC2)c(OC)cc1Cl`: 14.8%.
With `O=[N+]([O-])c1ccc(N2CCN(c3ccccc3Cl)CC2)cn1` the figure was -10%; with `CC(=O)N1CC(C)Sc2ccc(S(=O)(=O)NCc3ccc(Cl)cc3)cc21` (centres unmarked), 1.91%; with `Cc1cc(=O)[nH]c(SCC(=O)c2ccc(C)c(C)c2)n1`, 18.1%.
With `Cn1c(CCN2CCCCC2)nc2cc(NS(=O)(=O)c3ccc(Cl)cc3)ccc21` the figure was -59.1%.
For `Cc1ccc(NC(=S)/N=C(\N)Nc2nc(C)c3cc(C)c(C)cc3n2)cc1C`, the “hERG current change (%, negative = inhibition) at 1uM” value is 8.63%.
Next, `CNC(=O)c1cc2c(=O)n3cc(C)ccc3nc2n(C(C)C)c1=N`: -81.9%; `Cc1cccc(OCc2n(CC(=O)OC3CC(C)CCC3C(C)C)c3ccccc3[n+]2C)c1.[Cl-]` (centres unmarked): -12.2%; `CN(C)CCCN1C(=O)CSC1c1ccc([N+](=O)[O-])cc1.Cl` (centres unmarked): -11.4%.
